Sm TGR block = blocks Schistosoma mansoni thioredoxin glutathione reductase; Q962Y6; Potency, µM (titrated, usually from 114 µM), for the others: at the top dose activity change, negative = inhibition, most hits filed as inhibitors; AID 485364; hit rate 3% among 360,000; purified TGR, DTNB reduction, TNB absorbance 405 nm; active = well fitted inhibition curve with a large enough effect; inconclusive = small, poorly fitted or top-dose-only effect; inactive = no such curve, though single readings can be large or run the other way; note: potency is the fitted concentration of half-maximal effect; % is set by controls: 0 for no effect and ±100 for the full control effect; nearly all actives have a fitted effect of over 60% in size
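First, TGR (20 nM dispensed) and NADPH were mixed with compound. Second, a 15 min room-temperature incubation followed. Third, further NADPH and then DTNB were added to start the reaction. Finally, TNB absorbance was monitored kinetically.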
Shiga inhibitor = inhibitors of Shiga toxin in Vero cells. Vero cells, Shiga toxin protein synthesis inhibition reporter. inhibition, % at 38.7 µM. hit rate 9.2% among 290,000. AID 2315; in the data active = inhibition mostly above about 28%, no sharp cut-off; inactive = mostly below about 43%; note: 0% is about no effect
FMDV antiviral = blocks foot and mouth disease virus; FMDV antiviral cell-based qHTS; hit rate 1.2% among 410,000; Potency, µM (highest dose often 57.9 µM), for inactives: top-dose activity change, negative = inhibition, hits mostly inhibitors; calls by dose curve; tested in HEK293T cells; note: read-out not given here; potency is the fitted concentration of half-maximal effect; % is set by controls: 0 for no effect and ±100 for the full control effect; nearly all actives have a fitted effect of over 45% in size
Cycloheximide cs = counter-screen hit for Shiga toxin inhibitors, cycloheximide; hit rate 12% among 300,000; cell reporter, cycloheximide protein synthesis inhibition counterscreen; AID 2314; max response, %; in the data active = max response mostly above about 13%, no sharp cut-off; inactive = mostly below about 14%; note: read at 38.3 µM for the half of the compounds with a filed dose; 0% is about no effect
The depositor's hits bear a star; i = inactive; ? = inconclusive; / = not tested or not shown; [ ] = remark or other dose. Shown are actives, neighbours in structure and some others; about 12% of the full set was active somewhere.

SMILES	Sm TGR block	Shiga inhibitor	FMDV antiviral	Cycloheximide cs
CCC(C(=O)NC1CCCCC1)n1c(SCc2cccc(C)c2)nc2ccncc21 (stereo unspecified)	1.2%	21.2	6.8%	26.3*
O=C(Nc1ccccc1Cl)N1CCC2(CC1)Oc1ccccc1C(=O)N2Cc1ccc(F)cc1	0.5%	/	?	/
O=C(Nc1cccc(-c2cnc3ccccc3n2)c1)c1ccco1	0.0%	100.2*	-16.6%	55.3*
COc1ccc(CCNC(=O)CN(c2ccc(C)cc2)S(=O)(=O)c2ccc(OC)cc2)cc1	-13.8%	/	-18.7%	/
CC(C)CC(=O)c1c[nH]c(C(=O)NCCc2ccccn2)c1	39.0%	24.8	0.0%	27.8*
Cc1cccc(C(=O)Nc2nc3ccc(S(C)(=O)=O)cc3s2)c1	-29.2%	88.2*	30.3%	36.1*
COc1cccc(C#Cc2c(CO)[nH]c3ccccc23)c1	31.6µM*	/	0.0%	/
Cc1ccc(C)c(N2CCN(S(=O)(=O)c3c(C(=O)N4CCC(C)CC4)c(C)n(C)c3C)CC2)c1	2.6%	/	-11.3%	/
O=C1CCCC/C1=N\Nc1ccc(OCc2ccccc2)cc1	-2.9%	55.5*	13.4%	21.5*
N#CC(C#N)=Cc1ccc(OCC(=O)N2CCOCC2)cc1	2.51µM*	18.3	-4.9%	15.5
Cc1cn(-c2ccc(Br)cc2)[nH]c1=O	8.4%	63.6*	/	39.3*
COc1ccc(Nc2nc(CC(C)=O)ns2)cc1	-16.9%	68.3*	40.3%	27.4*
C=CCOCCN1C(=O)C2C(c3ccccc3)C=CC(c3ccccc3)C2C1=O (stereo unspecified)	-32.7%	-16.6	?	-3.1
C/C(CC(=O)Nc1cc(C)ccn1)=N\NC(=O)COc1cccc(C)c1	-1.0%	-11.6	/	31.0*
COc1cccc(NC(=O)c2cccnn2)c1	-7.6%	17.7	22.6%	20.9*
CCN(CC)c1ccc(/C=C2\C(=O)NC(=S)N(C)C2=O)o1	-33.6%	110.3*	3.9%	44.8*
S=C(c1ccc(-c2ccccc2Cl)o1)N1CCOCC1	-0.3%	93.4*	/	23.7*
Nc1ccc2oc(-c3ccccc3Cl)cc(=O)c2c1O	-18.7%	42.5*	64.6%	50.3*
COc1cccc(CN(C(=O)c2cc3ccccc3oc2=O)C2CCS(=O)(=O)C2)c1 (stereo unspecified)	3.9%	79.2*	24.3%	42.4*
CCOC(=O)N1CCC(NC(=O)c2ccc3c(c2)N(Cc2ccc(Cl)cc2)C(=O)c2ccccc2S3(=O)=O)CC1	1.4%	/	1.0%	/
CCOC(=O)COc1cc(N)c(Cl)cc1Cl	4.4%	14.9	-0.6%	27.0*
COc1cc(Nc2ncc3c(n2)CCN(Cc2cc(F)cc(F)c2)C3)cc(OC)c1	-7.1%	/	-24.9%	/
CC1CCC(NC(=O)C2(C)Cc3ccccc3C(=O)N2Cc2ccccc2Cl)CC1 (stereo unspecified)	5.3%	/	-15.3%	/
Cc1ccc(-c2nc3ccsc3c(=O)[nH]2)cc1	6.7%	102.9*	8.3%	41.6*
CCOc1ccccc1CNC(=O)C1CCN(c2nc3ccccc3nc2C(F)(F)F)CC1	-0.7%	/	0.0%	/
SMILES	Sm TGR block	Shiga inhibitor	FMDV antiviral	Cycloheximide cs
Cc1c(C(=O)NCCC2=CCCCC2)oc2ccc(S(=O)(=O)N3CCC4(CC3)OCCO4)cc12	-12.5%	-9.2	17.8µM*	0.7
COc1cc(OC)cc(C(=O)Nc2cc(-c3nc4cccnc4s3)ccc2C)c1	-2.5%	/	-8.4%	/
COc1ccccc1C(=O)Nc1nc2ccccc2[nH]1	1.3%	-27.7	1µM*	-11.1
Cc1ccc2onc(CC(=O)N3CCN(c4cccc(C)c4C)CC3)c2c1	-5.4%	/	-23.1%	/
CCOc1ccc(-n2c(SCC(=O)N3CCCCC3)nc3c([nH]c4ccccc43)c2=O)cc1	7.9%	/	-34.4%	/
Cc1ccc(OCCN2C(=O)S/C(=C\c3ccc(C)o3)C2=O)cc1	-26.9%	-11.9	-24.7%	1.2
CSc1cccc(NC(=O)CN(C)S(=O)(=O)c2ccc(F)cc2)c1	0.0%	4.2	-17.9%	-2.5
COC(=O)C1CCN(C(=O)CCCOc2ccccc2)CC1	-4.0%	42.5*	-20.1%	20.4*
CCN(CC)c1ccc(NS(=O)(=O)c2ccc(-c3coc(C)n3)cc2)c(C)c1	?	/	-24.9%	/
COc1cccc(NC(=O)CC(C)=O)c1	-9.0%	-3.1	-10.2%	7.2
COc1ccc(-n2cnc3cc(C(=O)N4CCC5(CC4)OCCO5)ccc32)cc1	0.4%	17.9	40.1%	1.5
CCOc1cccc2sc(N(CCN(CC)CC)C(=O)c3ccco3)nc12	-0.3%	/	-12.5%	/
COc1ccccc1-n1cnc2cc(NC(=O)c3ccco3)ccc21	-24.8%	84.4	/	11.8
CN(C)CCN(C(=O)COc1ccc(Cl)cc1)c1nc2cc3c(cc2s1)OCO3	-16.6%	-1.7	-1.1%	21.9*
COc1ccc(CCNC(=O)c2ccc3c(c2)sc2nc(-c4ccccc4)cn23)cc1OC	4.2%	/	-7.8%	/
O=C(C1=C(O)C(=O)N(c2nc3ccc(Cl)cc3s2)C1c1ccco1)c1ccco1 (stereo unspecified)	?	/	23.7%	/
CCOc1ccc(-c2cc(-c3nc(-c4ccc(OC)c(OC)c4)no3)[nH]n2)cc1	-0.2%	/	0.0%	/
O=C(Nc1ccc2c(c1)C(=O)OC2)c1ccc(F)cc1F	18.5%	34.9*	61.0%	26.5*
CC1CCN(S(=O)(=O)c2ccc3c(c2)N(CC(=O)NC(C)c2ccccc2)C(=O)CS3)CC1 (stereo unspecified)	-1.8%	/	-4.8%	/
Oc1c(C(c2ccccc2Cl)N2CCCC2)sc2nc(-c3ccco3)nn12 (stereo unspecified)	53.9%	/	-0.2%	/
COc1ccc(-c2nc3sc(CCNC(=O)c4ccccc4C)c(C)n3n2)cc1	2.2%	/	-10.8%	/
CC(=O)c1ccc(N2CCN(C(=O)CS(=O)(=O)c3cccc4nsnc34)CC2)cc1	?	/	-9.7%	/
N#Cc1c[nH]n2c(NC3CCCCC3)c(-c3ccc(F)cc3)nc12	6.9%	/	6.5%	/
Clc1cccc(CSc2nnc(-c3ccccn3)n2Cc2ccco2)c1	39.8µM*	-2.9	?	-3.1
O=C(Nc1cccc(Cl)c1)Nc1ccccc1OCc1cc(=O)n2ccccc2n1	-3.3%	/	17.6%	/
SMILES	Sm TGR block	Shiga inhibitor	FMDV antiviral	Cycloheximide cs
O=C(Cc1ccccc1)c1nnc(-c2ccccc2)o1	13.5%	24.9	21.7%	14.0*
CS(=O)(=O)N(CC(=O)Nc1ccccc1C(=O)NCc1ccccc1)c1ccc2c(c1)OCCO2	-2.5%	7.5	3.7%	5.9
CCOC(=O)c1sc(=NC(=O)c2cccc(Br)c2)n(C)c1C	2.0%	18.2	48.1%	19.7*
CC(=O)c1ccc(NC(=O)c2ccc3nc(C)sc3c2)cc1	6.9%	/	0.0%	86.7*
COc1cc(CCC(=O)NCc2ccc3c(c2)CCN3C(=O)c2ccccc2)cc(OC)c1OC	-1.3%	/	0.0%	/
CN1c2ccccc2N(C)C1(C)c1ccccc1	44.7µM*	13.3	0.0%	0.5
COc1ccc(-c2cc(C(F)(F)F)nc(S(C)(=O)=O)n2)cc1	25.1µM*	-14.9	20µM*	-0.8
CC(C)CC(=O)Nc1ccc(C(=O)CN2CCN(c3ccc(O)cc3)CC2)cc1	5.62µM*	19.4	11.1%	-0.8
O=C(O)C1Nc2c(Cl)cc(Cl)cc2C2C=CCC12 (stereo unspecified)	?	-15.5	-25.7%	-3.4
CCOc1ccc(NC(=O)CN2C(=O)CSC(C)C2=O)cc1 (stereo unspecified)	1.2%	112.7*	0.0%	40.9*
COC(=O)c1cn(NC(=O)c2cc([N+](=O)[O-])ccc2F)c(=O)c2ccccc12	6.3%	11.5	31.6µM*	6.9
